± gives the standard deviation of the averaged measurements.
What follows are molecules tested on Listeria monocytogenes 10403S (assay: growth inhibition relative to ceftriaxone-alone control; higher = stronger potentiation of ceftriaxone growth inhibition). Settings: 10 µM; ceftriaxone 1 ug/ml; 12 h.
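Further: End-point A600 read in BHI broth at 37 °C with 2% DMSO, inhibition computed as (1 − OD with compound plus ceftriaxone ÷ OD with ceftriaxone only) × 100.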

| Compound | growth inhibition [%] |
| --- | --- |
| CC[C@H](CO)Nc1nc(NCc2ccccc2)c2ncn(C(C)C)c2n1 [Roscovitine (Seliciclib, CYC202)] | 22.9 ± 22 |
| c1ccc(Nc2ncc(-c3ccccc3)o2)cc1 | 2.45 ± 0.39 |
| CN1CCN(c2ccc3nc(-c4c(N)c5c(F)cccc5[nH]c4=O)[nH]c3c2)CC1 [Dovitinib (TKI-258)] | 1.47 ± 0.1 |
| Cc1ccc2c(-c3ccnc(Nc4ccc5c(c4)OCCO5)n3)c(-c3ccc(C(F)(F)F)cc3)nn2n1 | -1.85 ± 0.84 |
| O=C1NC(=O)/C(=C/c2ccc(-c3ccc(F)cc3O)o2)S1 | 70.7 ± 9.8 |
| CCn1c(-c2nonc2N)nc2c(N3CCCC3)nccc21 | 18.7 ± 38 |
| COc1cccc2cc(-c3nc([C@H]4CC[C@H](C(=O)O)CC4)n4ncnc(N)c34)[nH]c12 | 16.8 ± 14 |
| CNC(=O)c1cncc(/C=C/c2ccccc2C)c1 | 25.3 ± 14 |
| Cc1cc(Nc2cc(N3CCN(C)CC3)nc(Sc3ccc(NC(=O)C4CC4)cc3)n2)n[nH]1 [VX-680 (MK-0457, Tozasertib)] | 52.7 ± 17 |
| O=C1Nc2ccc(C(=O)c3ccco3)cc2C1=Cc1cc(Cl)c(O)c(Cl)c1 | 13.9 ± 4.5 |
| COc1cc2c(cc1Nc1nc(Nc3ccsc3C(N)=O)c3cc[nH]c3n1)N(C(=O)CN(C)C)CCC2 | -0.422 ± 3.1 |
| O=c1sn(-c2cccc3ccccc23)c(=O)n1Cc1ccccc1 [Tideglusib] | 89.5 ± 12 |
| COc1cc2ncn(-c3cc(O[C@@H](C)c4ccccc4Cl)c(C(N)=O)s3)c2cc1OC | -12.3 ± 4.7 |
| CC(=O)NCc1cccc(C#Cc2cncnc2Nc2ccc(OCc3cccc(F)c3)c(Cl)c2)c1 | -1.26 ± 2.3 |
| NS(=O)(=O)c1ccc(-c2cc3ccncc3cc2OCc2ccccc2)cc1 | -3.99 ± 6.9 |
| Cc1cnc(Nc2ccc(N3CCN(C)CC3)cc2)nc1Nc1cccc(S(=O)(=O)NC(C)(C)C)c1 | 42.3 ± 24 |
| Nc1ccc(C(=O)Nc2cccc(-c3nc(N4CCOCC4)c4oc5ncccc5c4n3)c2)cn1 | 31.1 ± 1.6 |
| Nc1nc(-c2ccc(F)cc2)c(-c2ccc3ncccc3n2)s1 | -1.57 ± 2.7 |
| COc1cccc(-n2nc(C)c3c(N/N=C(\C)c4ccncc4)ncnc32)c1 | -12.5 ± 20 |

| Compound | growth inhibition [%] |
| --- | --- |
| CN1CCC(C(=O)Nc2n[nH]c3nc(-c4ccc(O)cc4)c(Br)cc23)CC1 | -3.78 ± 12 |
| CN(C)Cc1cccc(N/C(=C2\C(=O)Nc3cc(C(N)=O)ccc32)c2ccccc2)c1 | 8.63 ± 3.3 |
| NC1(c2ccc(-c3nc4ccn5c(=O)[nH]nc5c4cc3-c3ccccc3)cc2)CCC1 | 86.41 ± 0.47 |
| Fc1ccc(-c2cc(-c3c[nH]nc3-c3ccccn3)ccn2)cc1 | -6.8 ± 13 |
| CN(C)c1cc2c(Nc3ccc4nc(Cc5ccccc5)[nH]c4c3)ncnc2cn1 | -14.1 ± 8.1 |
| CS(=O)(=O)CCNCc1ccc(-c2ccc3ncnc(Nc4ccc(OCc5cccc(C(F)(F)F)c5)cc4)c3c2)o1 | -9.85 ± 16 |
| CC(=O)Nc1cccc(-n2c(=O)n(C3CC3)c(=O)c3c(Nc4ccc(I)cc4F)n(C)c(=O)c(C)c32)c1 | 31.3 ± 12 |
| COc1cc(C)c(NC(=O)CN(C)C)cc1Nc1nc(Nc2cccc(F)c2C(N)=O)c2cc[nH]c2n1 | -5.99 ± 8.5 |
| Fc1ccc(Nc2nccc(-c3c(-c4ccc(C(F)(F)F)cc4)nn4ncccc34)n2)cc1F | -3.35 ± 4.4 |
| CN(C)c1ccc(-c2nc3ncc(Cl)c(N4CCN(CC(=O)Nc5nccs5)CC4)c3[nH]2)cc1 | 15.3 ± 0.56 |
| Cc1ccc2c(-c3ccnc(Nc4cccc(C(F)(F)F)c4)n3)c(-c3ccccc3)nn2n1 | -3.53 ± 4.7 |
| O=C(Nc1cccc(Nc2ncc(Br)c(NCCc3cnc[nH]3)n2)c1)N1CCCC1 | 9.34 ± 13 |
| CC1=C(C(=O)Nc2ccc3[nH]ncc3c2)C(c2ccc(F)cc2)NC(=O)N1 (stereo not drawn) | 2.29 ± 1.7 |
| CS(=O)(=O)CCNCc1nc(-c2ccc3ncnc(Nc4ccc(OCc5cccc(C(F)(F)F)c5)cc4)c3c2)cs1 | -8.22 ± 14 |
| O=C(NCc1ccccc1)c1csc(Nc2ccncn2)n1 [Thiazovivin] | 5.95 ± 11 |
| O=C(O[C@H]1CN[C@H](C#Cc2cc3ncnc(Nc4ccc(OCc5cccc(F)c5)c(Cl)c4)c3s2)C1)N1CCOCC1 | 14.3 ± 11 |
| CCc1cc2c(cc1N1CCC(N3CCOCC3)CC1)C(C)(C)c1[nH]c3cc(C#N)ccc3c1C2=O | -2.85 ± 9.2 |
| CCn1c(-c2nonc2N)nc2c(C#CCN)ncc(OCCCN)c21 | -1.03 ± 0.6 |
| COc1ccc(-c2coc3ncnc(N)c23)cc1 | 8.14 ± 12 |
